Compounds with a hit are over-represented: about 3.2% of the library has one in this group of screens.
FBA Mtb inh – Mtb fructose-bisphosphate aldolase inhibition | P9WQA3 | purified M. tuberculosis FBA, fluorescence read-out | inhibition, % at 1 µM | 360,000 tested, 2.3% active | AID 588726;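 also: 0% = vehicle and 100% = reference inhibitor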
Target sequence (P9WQA3 whole entry, looked up): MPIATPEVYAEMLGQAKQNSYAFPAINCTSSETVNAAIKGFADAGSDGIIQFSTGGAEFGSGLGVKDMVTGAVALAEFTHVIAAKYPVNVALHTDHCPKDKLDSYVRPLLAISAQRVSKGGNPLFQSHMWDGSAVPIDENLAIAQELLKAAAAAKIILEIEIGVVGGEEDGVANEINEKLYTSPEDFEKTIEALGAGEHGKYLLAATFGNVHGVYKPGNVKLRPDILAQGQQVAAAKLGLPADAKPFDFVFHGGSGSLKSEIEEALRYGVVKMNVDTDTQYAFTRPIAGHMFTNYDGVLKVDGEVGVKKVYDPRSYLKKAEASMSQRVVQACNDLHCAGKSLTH
Yp Topo-I inh – Y. pestis Topo-I inhibition via cleavage products | activity, % at 10 µM | AID 504884 | 360,000 tested, 0.064% active | Y. pestis Topo-I cleavage product accumulation, plate reader; in the data active = activity above about 50%, passing the limit was not always enough
PrPC surface inh – inhibitors of human cell surface prion protein PrPC; 370,000 tested, 0.43% active; AID 720596; TR-FRET read-out; P04156; inhibition, % at 13.8 µM; in the data active = inhibition above about 24%; also: 0% = median of the test wells and 100% = reference compound wells
GDH-TPI counter-1 – counter-screen for M. tuberculosis FBA inhibitors: GDH-TPI coupled enzymes | 360,000 tested, 1.2% active | AID 588335 | GDH-TPI coupled enzyme counterscreen, NADH absorbance | inhibition, % at 4.8 µM; in the data active = inhibition above about 30%;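 also: 0% = DMSO wells and 100% = wells lacking the enzyme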
TcdB inh – TcdB glycohydrolase inhibition; inhibition, % at 9.99 µM; TcdB glycohydrolase enzymatic assay, plate reader; 350,000 tested, 0.24% active; AID 652162; in the data active = inhibition above about 10%
Mtb FBA inh conf – Mtb FBA inhibition, confirmed. shares compounds with FBA Mtb inh. purified M. tuberculosis FBA, fluorescence read-out. inhibition, % at 1 µM. 5,600 tested, 78% active. AID 651616;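 also: 0% = vehicle wells and 100% = reference inhibitor wells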
GDH-TPI counter-2 – counter-screen for M. tuberculosis FBA inhibitors: GDH-TPI coupled enzyme inhibition. shares compounds with FBA Mtb inh. GDH-TPI coupled enzyme counterscreen, fluorescence. inhibition, % at 1 µM. 5,600 tested, 81% active. AID 652141; in the data active = inhibition above about 10%
GDH-TPI DR – counter-screen for M. tuberculosis FBA inhibitors: GDH-TPI dose response; shares compounds with FBA Mtb inh; IC50, µM; AID 652145; 170 tested, 79% active; GDH-TPI coupled enzyme assay, fluorescence, artifact counterscreen; call rule not given here
The depositor's hits bear a star. Rule as the data show it, unless noted: active = inhibition above about 27%; inactive = the rest.

Results for Cc1ccc(S(=O)(=O)N(C)C[C@@H]2Oc3ccc(N(C)C)cc3CC(=O)N([C@@H](C)CO)C[C@H]2C)cc1 ?
TcdB inh: -2

Results for COc1ccc(-c2ncccc2O)cc1 ?
FBA Mtb inh: 40*; Yp Topo-I inh: 6; PrPC surface inh: 0; GDH-TPI counter-1: 0; Mtb FBA inh conf: 88*; GDH-TPI counter-2: 91*

What do the screens show for `CCOc1ccc2nc(NCCNC(=O)C3CC3)c(C)cc2c1`?
FBA Mtb inh: 21; Yp Topo-I inh: 6; PrPC surface inh: -9; GDH-TPI counter-1: 13; TcdB inh: 2

What do the screens show for `CC(=O)Nc1ccc(S(=O)(=O)Nc2cccc(-c3cn4cccnc4n3)c2)cc1`?
FBA Mtb inh: 64*; Yp Topo-I inh: 9; PrPC surface inh: -6; GDH-TPI counter-1: 18; TcdB inh: 1; Mtb FBA inh conf: -3; GDH-TPI counter-2: -9

What do the screens show for `O=C(CCCCCn1c(=S)[nH]c2ccc(N3CCOCC3)cc2c1=O)NCc1ccc2c(c1)OCO2`?
FBA Mtb inh: 44*; Yp Topo-I inh: 17; PrPC surface inh: -9; GDH-TPI counter-1: -1; TcdB inh: 1; Mtb FBA inh conf: active; GDH-TPI counter-2: active

What do the screens show for `CCOC(=O)N1CCc2cc(OC)c(OC)c3c2c1cc1cc(OC)c(OC)cc13`?
FBA Mtb inh: 38*; Yp Topo-I inh: 10; PrPC surface inh: -13; GDH-TPI counter-1: 9; TcdB inh: -2; Mtb FBA inh conf: 12; GDH-TPI counter-2: -1; GDH-TPI DR: 5.5*

How did CNc1ccc(-c2ccccc2CO)cn1 do in these assays?
FBA Mtb inh: 51*; Yp Topo-I inh: -4; PrPC surface inh: 2; GDH-TPI counter-1: 9; TcdB inh: 1; Mtb FBA inh conf: 45*; GDH-TPI counter-2: 27*

How did COc1ccc(S(=O)(=O)N(C)C[C@@H]2Oc3ccc(NC(=O)NC(C)C)cc3CC(=O)N([C@H](C)CO)C[C@H]2C)cc1 do in these assays?
TcdB inh: 1

How did CN1CCN(C(=O)C2Cc3c(-c4ccc5c(c4)OCO5)ccnc3O2)CC1 (configuration not stated) do in these assays?
FBA Mtb inh: 40*; Yp Topo-I inh: -5; PrPC surface inh: -1; GDH-TPI counter-1: 7; TcdB inh: 0; Mtb FBA inh conf: 18; GDH-TPI counter-2: 6; GDH-TPI DR: 3.1*

What do the screens show for `O=c1c(-c2ccc(O)cc2)coc2cc(O)ccc12`?
FBA Mtb inh: 24; Yp Topo-I inh: -2; PrPC surface inh: 1; GDH-TPI counter-1: 15; TcdB inh: 3

How did C[C@H]1CN([C@@H](C)CO)C(=O)c2cc(NC(=O)CCCN(C)C)ccc2O[C@H]1CN(C)Cc1ccc(-c2ccccc2)cc1 do in these assays?
TcdB inh: -1

How did COc1ccc(/C=N/N(Cc2ccccc2)c2ccccc2)cc1O do in these assays?
FBA Mtb inh: -3; Yp Topo-I inh: -7; PrPC surface inh: 1; GDH-TPI counter-1: 8; TcdB inh: 0

Results for COc1ccc(-c2ccc3c(c2)O[C@@H](CN(C)C(C)=O)[C@@H](C)CN([C@H](C)CO)S3(=O)=O)cc1 ?
TcdB inh: 2

What do the screens show for `COc1ccc(CNC(=O)C2(C)Cc3c(-c4ccc5c(c4)OCO5)ccnc3O2)cc1OC` (configuration not stated)?
FBA Mtb inh: 33*; Yp Topo-I inh: 18; PrPC surface inh: 4; GDH-TPI counter-1: 4; TcdB inh: 1; Mtb FBA inh conf: 114*; GDH-TPI counter-2: 84*

How did Cc1cc(C)c2c(N)c3ccccc3nc2n1 do in these assays?
FBA Mtb inh: 70*; Yp Topo-I inh: -20; PrPC surface inh: -12; GDH-TPI counter-1: -2; Mtb FBA inh conf: 181*; GDH-TPI counter-2: 143*

Results for CN(C)CC(=O)N[C@H]1CC[C@@H](CC(=O)NCCN2CCCCC2)O[C@H]1CO ?
TcdB inh: -6

What do the screens show for `COc1ccc(-c2cnc3c(c2)C(=O)N([C@H](C)CO)C[C@@H](C)[C@@H](CN(C)Cc2ccccc2)O3)cc1`?
TcdB inh: 0

Results for N#Cc1nc(-c2ccco2)oc1NCc1ccccc1Cl ?
FBA Mtb inh: 35*; Yp Topo-I inh: -3; PrPC surface inh: -3; GDH-TPI counter-1: 19; TcdB inh: 0; Mtb FBA inh conf: 89*; GDH-TPI counter-2: 79*

Results for C#C[C@]1(O)CC[C@H]2[C@@H]3CCC4=CC(=O)CC[C@@H]4[C@H]3CC[C@@]21C ?
FBA Mtb inh: 5; Yp Topo-I inh: 0; PrPC surface inh: 1; GDH-TPI counter-1: 12; TcdB inh: 5

Results for CCCCCCSc1cccc(-c2nc3cc(C)ccn3c2NCc2ccccc2)c1 ?
FBA Mtb inh: 28*; Yp Topo-I inh: 10; PrPC surface inh: -5; GDH-TPI counter-1: 19; TcdB inh: 1; Mtb FBA inh conf: 122*; GDH-TPI counter-2: 104*

Results for O=C1NC(c2ccco2)Nc2ccccc21 (configuration not stated) ?
FBA Mtb inh: 43*; Yp Topo-I inh: -6; PrPC surface inh: 9; GDH-TPI counter-1: 2; Mtb FBA inh conf: 57*; GDH-TPI counter-2: 49*

How did CCOC(=O)c1oc2ccc(OC)cc2c1NC(=O)CN1CCN(C)CC1 do in these assays?
FBA Mtb inh: 40*; Yp Topo-I inh: 1; PrPC surface inh: -6; GDH-TPI counter-1: 3; Mtb FBA inh conf: 1; GDH-TPI counter-2: -5

What do the screens show for `COc1ccc(NC(=O)/C(C#N)=C/c2ccc(Br)o2)cc1`?
FBA Mtb inh: 0; Yp Topo-I inh: 9; PrPC surface inh: -12; GDH-TPI counter-1: 21

What do the screens show for `O=C(O)c1ccc(-c2nc(-c3ccccc3)c(-c3cccs3)[nH]2)cc1`?
FBA Mtb inh: 47*; Yp Topo-I inh: -6; PrPC surface inh: -2; GDH-TPI counter-1: -3; TcdB inh: 1; Mtb FBA inh conf: 75*; GDH-TPI counter-2: 54*

What do the screens show for `N#Cc1ccc(-c2ccc(OCC(O)Cn3nnc4ccccc43)cc2)cc1` (configuration not stated)?
FBA Mtb inh: 31*; Yp Topo-I inh: 11; PrPC surface inh: 8; GDH-TPI counter-1: 3; Mtb FBA inh conf: active; GDH-TPI counter-2: active

How did C[C@H]1CN([C@@H](C)CO)C(=O)c2cc(NC(=O)C3CC3)ccc2O[C@H]1CN(C)C(=O)NC1CCCCC1 do in these assays?
TcdB inh: 1

What do the screens show for `CCCC(=O)Nc1ccc2c(c1)OC[C@H](C)N(Cc1ccc(-c3ccccn3)cc1)C[C@@H](C)[C@@H](OC)CN(C)C2=O`?
TcdB inh: -8

How did COCC(=O)N1[C@H](CO)[C@@H](c2ccccc2C2=CCCCC2)[C@@H]1C#N do in these assays?
TcdB inh: 3

What do the screens show for `Cc1c(O)ccc2c(CC(=O)N[C@@H](Cc3ccc(O)cc3)C(=O)O)cc(=O)oc12`?
FBA Mtb inh: 94*; Yp Topo-I inh: 0; PrPC surface inh: -5; GDH-TPI counter-1: 21; TcdB inh: 0; Mtb FBA inh conf: 15; GDH-TPI counter-2: 2; GDH-TPI DR: 1.8*

Screens (PubChem)
